Consider 20 compounds from PubChem BioAssay (EPA / NIEHS).

Values joined by “and” are separate entries in the source; they are usually repeats but may differ in a detail not shown here. Equal entries are not always repeated. The source holds several records for some structures; these can differ, active in one and inactive in another. Active and inactive are the calls of the source. Rule for the calls: active = hit-call score of the fitted dose curve at least 0.9, where 1 is the maximum; inactive = score below 0.9.

The assay is described as follows: BSK_SAg_SRB: Viability Assessment in the BioMAP Diversity Plus: SAg Assay (AID 2283096).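 Note: cells read one day after compound addition; hits may be either gain or loss of signal compared with DMSO.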 Conditions: primary human HUVEC with PBMC. A digest of the protocol:
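Endothelial/PBMC primary human co-culture; compound 24 h; fix 10% TCA, stain 0.1% SRB, A560; protein content as cytotoxicity proxy; bidirectional curve fit, DMSO = baseline.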
`C=C(F)C(=O)OC(C(F)(F)F)C(F)(F)F`: the outcome was inactive. For `CC(C)Cc1ccc(C(C)C(=O)O)cc1` (stereo unspecified), the outcome was inactive.

`O=C(O)C(F)(F)OC(F)(F)C(F)(F)OC(F)(F)C(F)(F)C(F)(F)C(F)(F)F`: the AC50 (commonly the concentration at which the activity in the assay is half-maximal) is 30 µM (active) and the outcome was inactive. Take `CCCCCCCCCCCCS`: the AC50 was 36.1 µM (active). `C=C(C)C(N)=O`: the result was inactive.

For the compound `C[C@]12CC[C@@H]3c4ccc(O)cc4CC[C@H]3[C@@H]1CC[C@@H]2O`, the AC50 was 10.3 µM (active).

On to `Nc1ccc(N)c([N+](=O)[O-])c1`, for which the outcome was inactive. Turning to `CC1(C)[C@H](C=C(Cl)Cl)[C@H]1C(=O)OCc1cccc(Oc2ccccc2)c1`, the outcome was inactive.

As for `CC/C(=C(\c1ccccc1)c1ccc(OCCN(C)C)cc1)c1ccccc1`, the AC50 is 10.3 µM (active) and 9.96 µM (active).

For the compound `O=S1(=O)CC(Cl)(Cl)C(Cl)(Cl)C1`, the AC50 is 0.655 µM (active).

For `CC=CC(=O)C1=C(C)C=CCC1(C)C`, the outcome was inactive. Turning to `CC(=O)OCC=C(C)CCC=C(C)CCC=C(C)C`, the outcome was inactive. For the compound `C=C1CC/C=C(\C)CC[C@@H]2[C@@H]1CC2(C)C`, the AC50 was 33.1 µM (active). Turning to `OCCN1CCOCC1`, the outcome was inactive. With `C#C[C@]1(O)CC[C@H]2[C@@H]3CCc4cc(O)ccc4[C@H]3CC[C@@]21C`, the AC50 is 5.5 µM (active). For the compound `CCC(=O)OCC=Cc1ccccc1`, the outcome was inactive. As for `c1ccc(Sc2ccccc2)cc1`, the AC50 was 31.7 µM (active). For `CCCCOCCOCCO`, the result was inactive. As to `CCOC(=O)C=Cc1ccccc1`, the outcome was inactive. Regarding `O=C(c1ccc(OCCN2CCCCC2)cc1)c1c(-c2ccc(O)cc2)sc2cc(O)ccc12`, the AC50 is 24.1 µM (active).
